Test results as given in PubChem BioAssay AID1159580 (chemical genetic matrix, 2015).
In all, about 5,500 compounds went through this assay and about 2,000 (36%) were called active. Roughly 18% stayed inconclusive and do not appear here. No stated cut-off is given here; in the data, active means normalized growth mostly below about 0.91 (no sharp cut-off); inconclusive means no clear call, values can overlap the other calls; inactive means mostly above about 0.92. The list shows a part of the results.

Test: chemical genetic growth profiling, strain panel (AID 1159580);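 further: tested at 20 µM; growth read once vehicle control cultures reached saturation at 30 °C; 1 = growth at the plate median or of vehicle wells; lower values mean less growth of the strain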
Conditions: S. cerevisiae deletion strains, growth OD

Measured: normalized growth

C=C1CC2C(CCC3(C)C(=O)CCC23)C2(C)C=CC(=O)C=C12 (stereo unspecified)
active: locus YAL026C, strain drs2, active compounds read low 0.905 | locus YBR009C, strain hhf1, active compounds read low 0.85 | locus YDR334W, strain swr1, active compounds read low 0.896 | locus YDR392W, strain spt3, active compounds read low 0.733 | locus YEL003W, strain gim4, active compounds read low 0.912 | locus YEL037C, strain rad23, active compounds read low 0.917 | locus YGL227W, strain vid30, active compounds read low 0.874 | locus YJL164C, strain tpk1, active compounds read low 0.916 | locus YNL071W, strain lat1, active compounds read low 0.883 | locus YOR001W, strain rrp6, active compounds read low 0.881
inactive: locus YAL021C, strain ccr4, active compounds read low 0.958 | locus YAL030W, strain snc1, active compounds read low 0.949 | locus YBL061C, strain skt5, active compounds read low 0.928 | locus YBR023C, strain chs3, active compounds read low 0.941 | locus YBR171W, strain sec66, active compounds read low 0.92 | locus YBR231C, strain swc5, active compounds read low 0.943 | locus YBR279W, strain paf1, active compounds read low 0.963 | locus YCL011C, strain gbp2, active compounds read low 0.935 | locus YCL016C, strain dcc1, active compounds read low 0.983 | locus YCL069W, strain vba3, active compounds read low 0.927 | locus YCR088W, strain abp1, active compounds read low 0.947 | locus YDL005C, strain med2, active compounds read low 0.942 | locus YDL040C, strain nat1, active compounds read low 0.941 | locus YDR001C, strain nth1, active compounds read low 0.936 | locus YDR069C, strain doa4, active compounds read low 0.944 | locus YDR137W, strain rgp1, active compounds read low 0.931 | locus YDR159W, strain sac3, active compounds read low 0.919 | locus YDR195W, strain ref2 0.945 | locus YDR297W, strain sur2, active compounds read low 0.946 | locus YDR335W, strain msn5, active compounds read low 0.951 | locus YEL061C, strain CIN8 (second series), active compounds read low 0.922 | locus YER015W, strain faa2, active compounds read low 0.939 | locus YER016W, strain bim1, active compounds read low 0.955 | locus YER111C, strain swi4, active compounds read low 0.945 | locus YER155C, strain BEM2 (second series), active compounds read low 0.946 | locus YFR010W, strain ubp6, active compounds read low 0.928 | locus YGL167C, strain pmr1, active compounds read low 0.928 | locus YGL173C, strain kem1, active compounds read low 0.95 | locus YGL240W, strain doc1, active compounds read low 0.95 | locus YGL253W, strain hxk2, active compounds read low 0.944 | locus YHR013C, strain ard1, active compounds read low 0.908 | locus YHR027C, strain rpn1, active compounds read low 0.93 | locus YHR142W, strain chs7, active compounds read low 0.905 | locus YJL092W, strain hpr5, active compounds read low 0.932 | locus YJL095W, strain BCK1 (second series), active compounds read low 0.952 | locus YJL115W, strain asf1, active compounds read low 0.928 | locus YJL129C, strain trk1, active compounds read low 0.96 | locus YJL154C, strain vps35, active compounds read low 0.936 | locus YJL166W, strain qcr8, active compounds read low 0.962 | locus YJL187C, strain SWE1, active compounds read low 0.939 | locus YKL160W, strain elf1, active compounds read low 0.998 | locus YKR026C, strain gcn3, active compounds read low 0.939 | locus YKR091W, strain srl3, active compounds read low 0.95 | locus YLL001W, strain dnm1, active compounds read low 1.01 | locus YLL026W, active compounds read low 0.936 | locus YLL041C, strain sdh2, active compounds read low 0.939 | locus YLR027C, strain aat2, active compounds read low 0.98 | locus YLR221C, strain rsa3, active compounds read low 0.992 | locus YLR258W, strain gsy2, active compounds read low 0.945 | locus YLR262C, strain YPT6 (second series), active compounds read low 0.925 | locus YLR320W, strain mms22, active compounds read low 0.991 | locus YLR342W, strain FKS1, active compounds read low 0.929 | locus YLR357W, strain rsc2, active compounds read low 0.991 | locus YLR370C, strain arc18, active compounds read low 0.937 | locus YLR384C, strain iki3, active compounds read low 0.925 | locus YML120C, strain ndi1, active compounds read low 0.96 | locus YMR058W, strain fet3, active compounds read low 0.929 | locus YMR125W, strain sto1, active compounds read low 0.989 | locus YMR129W, active compounds read low 0.928 | locus YMR205C, strain PFK2, active compounds read low 0.992 | locus YMR231W, strain pep5, active compounds read low 0.946 | locus YNL209W, strain ssb2, active compounds read low 0.957 | locus YNL248C, strain rpa49, active compounds read low 1 | locus YNL322C, strain KRE1 (second series), active compounds read low 0.934 | locus YNR049C, strain mso1, active compounds read low 0.932 | locus YOR070C, strain gyp1, active compounds read low 0.938 | locus YOR080W, strain dia2, active compounds read low 0.934 | locus YOR083W, strain WHI5, active compounds read low 0.994 | locus YOR106W, strain vam3, active compounds read low 0.969 | locus YOR265W, strain rbl2, active compounds read low 0.948 | locus YOR270C, strain vph1, active compounds read low 0.895 | locus YOR290C, strain snf2, active compounds read low 0.941 | locus YPL051W, strain arl3, active compounds read low 0.988 | locus YPL078C, strain atp4, active compounds read low 1 | locus YPL106C, strain sse1, active compounds read low 0.95 | locus YPL240C, strain hsp82, active compounds read low 0.969
